Data published in PubChem BioAssay (EPA / NIEHS).
Results filed as inconclusive are left out. Activity calls are given as the source filed them. The calls were made as follows, unless noted: active = hit-call score of the fitted dose curve at least 0.9, where 1 is the maximum; inactive = score below 0.9.

What was measured:
[1] = target: Bile acid receptor (Homo sapiens) (UniProt Q96RI1); experiment: ATG_FXR_TRANS: Attagene TRANS-FACTORIAL HepG2 Assay for Farnesoid X Receptor (FXR) (AID 2282979; active = hit-call score of the fitted dose curve at least 0.9, where 1 is the maximum;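 also: hits raise reporter mRNA above DMSO so AC50 marks FXR activation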); settings: HepG2 Attagene TRANS FXR-GAL4 reporter transcription
Bile acid receptor (Homo sapiens), sequence (Q96RI1 whole entry, looked up, the tested form may be a part): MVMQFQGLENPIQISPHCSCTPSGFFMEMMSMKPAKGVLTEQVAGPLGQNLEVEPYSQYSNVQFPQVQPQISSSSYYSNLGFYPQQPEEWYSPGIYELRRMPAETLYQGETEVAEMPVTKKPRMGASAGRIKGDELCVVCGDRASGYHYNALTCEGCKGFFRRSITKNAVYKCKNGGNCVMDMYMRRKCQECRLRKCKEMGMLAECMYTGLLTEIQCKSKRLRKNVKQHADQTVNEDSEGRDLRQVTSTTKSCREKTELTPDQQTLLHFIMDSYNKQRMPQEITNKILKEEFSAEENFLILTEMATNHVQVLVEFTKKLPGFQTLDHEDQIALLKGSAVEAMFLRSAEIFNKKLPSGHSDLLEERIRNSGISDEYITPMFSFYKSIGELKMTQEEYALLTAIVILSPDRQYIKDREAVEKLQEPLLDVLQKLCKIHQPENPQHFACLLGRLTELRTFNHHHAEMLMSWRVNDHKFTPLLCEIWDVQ
Method in brief: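 HepG2 cells transiently transfected with reporter constructs in which a chimeric FXR-GAL4 protein drives a GAL4-UAS reporter; 24 h compound exposure. Reporter mRNA measured by RT-PCR, FAM labelling, HpaI digestion and capillary electrophoresis; gain-of-signal versus DMSO.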

[2] = target: Oxysterols receptor LXR-alpha (Homo sapiens) (UniProt Q13133); experiment: ATG_LXRa_TRANS: Attagene TRANS-FACTORIAL HepG2 Assay for human Liver X Receptor alpha (LXRa) (AID 2282980; active = hit-call score of the fitted dose curve at least 0.9, where 1 is the maximum); settings: HepG2 Attagene TRANS reporter, LXRa transactivation
Oxysterols receptor LXR-alpha (Homo sapiens), sequence (Q13133 whole entry, looked up, the tested form may be a part): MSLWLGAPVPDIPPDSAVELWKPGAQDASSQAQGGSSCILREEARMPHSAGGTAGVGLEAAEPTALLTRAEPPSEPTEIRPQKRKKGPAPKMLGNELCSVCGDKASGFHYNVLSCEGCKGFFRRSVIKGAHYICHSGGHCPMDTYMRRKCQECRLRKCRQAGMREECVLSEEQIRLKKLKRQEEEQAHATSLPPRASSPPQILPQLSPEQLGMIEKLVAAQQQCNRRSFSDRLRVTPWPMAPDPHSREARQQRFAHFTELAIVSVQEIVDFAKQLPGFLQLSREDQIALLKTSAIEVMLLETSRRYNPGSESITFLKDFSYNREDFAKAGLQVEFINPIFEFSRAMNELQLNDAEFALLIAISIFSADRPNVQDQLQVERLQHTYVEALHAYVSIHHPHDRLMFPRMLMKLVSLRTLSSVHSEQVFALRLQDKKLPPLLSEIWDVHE
Method in brief: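 HepG2 cells were transiently transfected with multiplexed reporter units driven by chimeric LXRa–GAL4 fusion proteins, then dosed for 24 h. Reporter mRNA was quantified by RT-PCR, fluorescent labelling and capillary electrophoresis; gain of signal fitted against DMSO baseline.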

[3] = target: Hepatocyte nuclear factor 4-alpha (Homo sapiens) (UniProt P41235); experiment: ATG_HNF4a_TRANS: Attagene TRANS-FACTORIAL HepG2 Assay for human Hepatocyte Nuclear Factor 4 alpha (HNF4a) (AID 2282982; active = hit-call score of the fitted dose curve at least 0.9, where 1 is the maximum); settings: HepG2 HNF4a transactivation reporter, mRNA readout
Hepatocyte nuclear factor 4-alpha (Homo sapiens), sequence (P41235 whole entry, looked up, the tested form may be a part): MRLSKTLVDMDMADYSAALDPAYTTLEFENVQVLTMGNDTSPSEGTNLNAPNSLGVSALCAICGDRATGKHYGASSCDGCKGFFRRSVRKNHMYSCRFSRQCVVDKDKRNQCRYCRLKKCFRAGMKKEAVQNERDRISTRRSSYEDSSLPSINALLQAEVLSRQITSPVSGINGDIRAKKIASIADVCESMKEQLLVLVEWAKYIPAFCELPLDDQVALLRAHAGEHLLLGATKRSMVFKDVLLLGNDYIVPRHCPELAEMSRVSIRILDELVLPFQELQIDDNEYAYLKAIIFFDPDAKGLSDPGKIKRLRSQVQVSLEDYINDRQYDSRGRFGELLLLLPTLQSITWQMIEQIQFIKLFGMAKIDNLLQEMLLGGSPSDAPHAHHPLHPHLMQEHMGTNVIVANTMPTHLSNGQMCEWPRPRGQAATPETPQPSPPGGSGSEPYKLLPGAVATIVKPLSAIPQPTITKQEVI
Method in brief: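 Endpoint reflects transcriptional activation of a GAL4-UAS reporter by an HNF4a-GAL4 chimera in transfected HepG2 cells, 24 h post-dosing. Fluorescence from RT-PCR products separated by capillary electrophoresis; DMSO baseline.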

[4] = ATG_M_06_TRANS: Attagene TRANS-FACTORIAL HepG2 Assay for M06 Transcription Factor (Internal Marker) (AID 2282983; active = hit-call score of the fitted dose curve at least 0.9, where 1 is the maximum); settings: HepG2 Attagene TRANS M06 internal marker reporter
Method in brief: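 In this multiplexed HepG2 system, compounds are incubated 24 h with cells carrying GAL4-UAS reporter units. Reporter RNA is amplified and resolved by capillary electrophoresis, and induction is scored against DMSO.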

[5] = ATG_M_32_TRANS: Attagene TRANS-FACTORIAL HepG2 Assay for M32 Transcription Factor (Internal Marker) (AID 2282984; active = hit-call score of the fitted dose curve at least 0.9, where 1 is the maximum;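 also: transcript level of a background control reporter unit measured by RT-PCR and capillary electrophoresis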); settings: HepG2 Attagene TRANS M32 internal marker reporter
Method in brief: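 Internal-marker readout from a multiplexed transcription reporter panel. HepG2 cells were transfected with GAL4-UAS reporter units, treated 24 hours, and reporter transcript levels determined by fluorescence after RT-PCR and capillary separation.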

[6] = target: Transcriptional activator Myb (Homo sapiens) (UniProt P10242); experiment: ATG_Myb_CIS: Attagene CIS-FACTORIAL HepG2 Assay for human Myeloblastosis (Myb) Proto-Oncogene Transcription Factor (AID 2282986); settings: HepG2 Attagene CIS-FACTORIAL Myb reporter transcription; actives raise or lower the signal
Transcriptional activator Myb (Homo sapiens), sequence (P10242 whole entry, looked up): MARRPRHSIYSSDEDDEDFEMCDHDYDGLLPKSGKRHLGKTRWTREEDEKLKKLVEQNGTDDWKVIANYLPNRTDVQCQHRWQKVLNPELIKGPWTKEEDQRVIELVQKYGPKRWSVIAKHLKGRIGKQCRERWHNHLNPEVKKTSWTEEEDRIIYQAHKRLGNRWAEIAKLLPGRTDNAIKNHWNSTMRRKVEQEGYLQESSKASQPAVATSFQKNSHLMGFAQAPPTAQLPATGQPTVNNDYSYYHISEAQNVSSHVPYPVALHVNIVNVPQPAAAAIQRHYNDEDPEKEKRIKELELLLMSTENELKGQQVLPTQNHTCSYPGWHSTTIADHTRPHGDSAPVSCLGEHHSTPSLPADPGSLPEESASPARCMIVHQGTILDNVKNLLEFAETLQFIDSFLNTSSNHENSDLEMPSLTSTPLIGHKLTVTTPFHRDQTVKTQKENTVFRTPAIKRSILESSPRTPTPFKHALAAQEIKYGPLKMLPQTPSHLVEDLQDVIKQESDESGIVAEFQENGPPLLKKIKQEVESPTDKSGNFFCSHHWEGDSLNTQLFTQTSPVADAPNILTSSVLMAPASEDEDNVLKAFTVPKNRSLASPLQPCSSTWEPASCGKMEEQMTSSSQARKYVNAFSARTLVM
Method in brief: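 Transiently transfected HepG2 cells carrying a multiplexed cis-promoter reporter set report endogenous Myb activity after 24 h compound exposure. Reporter mRNA is read by RT-PCR with capillary electrophoresis of fluorescent products, fitted bidirectionally against DMSO.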

[7] = target: Nuclear respiratory factor 1 (Homo sapiens) (UniProt Q16656); experiment: ATG_NRF1_CIS: Attagene CIS-FACTORIAL HepG2 Assay for human Nuclear Respiratory Factor 1 (NRF1) Orphan Gene (AID 2282987); settings: HepG2 NRF1 cis-element reporter, Attagene multiplex; actives raise or lower the signal
Nuclear respiratory factor 1 (Homo sapiens), sequence (Q16656 whole entry, looked up): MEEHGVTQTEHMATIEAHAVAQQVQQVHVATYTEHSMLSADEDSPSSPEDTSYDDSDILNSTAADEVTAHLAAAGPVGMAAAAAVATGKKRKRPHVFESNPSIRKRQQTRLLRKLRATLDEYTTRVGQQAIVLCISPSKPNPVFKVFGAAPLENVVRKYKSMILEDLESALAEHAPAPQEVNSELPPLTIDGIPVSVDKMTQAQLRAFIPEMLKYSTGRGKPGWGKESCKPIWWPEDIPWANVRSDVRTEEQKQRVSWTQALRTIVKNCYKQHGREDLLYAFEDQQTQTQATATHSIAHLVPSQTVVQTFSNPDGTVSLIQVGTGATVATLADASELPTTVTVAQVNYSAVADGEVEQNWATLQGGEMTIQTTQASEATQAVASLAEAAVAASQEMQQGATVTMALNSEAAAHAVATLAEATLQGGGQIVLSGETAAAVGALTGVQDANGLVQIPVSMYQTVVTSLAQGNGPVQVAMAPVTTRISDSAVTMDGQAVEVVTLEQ
Method in brief: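 HepG2 cells transiently transfected with multiple cis-regulated reporter units, exposed 24 h. Reporter mRNAs measured by RT-PCR, fluorescent labelling, HpaI digestion and capillary electrophoresis; bidirectional fitting against DMSO.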

[8] = ATG_NFI_CIS: Attagene CIS-FACTORIAL HepG2 Assay for human Nuclear Factor I (NFI) (AID 2282989); settings: HepG2 cis-regulatory reporter, NFI response element transcription; actives raise or lower the signal
Method in brief: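 Reporter transcription driven by endogenous transcription factors in HepG2 cells; 24 h treatment. Quantitation by labelled RT-PCR fragments on capillary electrophoresis, gain- or loss-of-signal relative to DMSO.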

[9] = target: Myc proto-oncogene protein (Homo sapiens) (UniProt P01106); experiment: ATG_Myc_CIS: Attagene CIS-FACTORIAL HepG2 Assay for human Myelocytomatosis (Myc) Proto-Oncogene Transcription Factor (AID 2282990); settings: HepG2, Attagene cis-reporter transcription factor activity; actives raise or lower the signal
Myc proto-oncogene protein (Homo sapiens), sequence (P01106 whole entry, looked up): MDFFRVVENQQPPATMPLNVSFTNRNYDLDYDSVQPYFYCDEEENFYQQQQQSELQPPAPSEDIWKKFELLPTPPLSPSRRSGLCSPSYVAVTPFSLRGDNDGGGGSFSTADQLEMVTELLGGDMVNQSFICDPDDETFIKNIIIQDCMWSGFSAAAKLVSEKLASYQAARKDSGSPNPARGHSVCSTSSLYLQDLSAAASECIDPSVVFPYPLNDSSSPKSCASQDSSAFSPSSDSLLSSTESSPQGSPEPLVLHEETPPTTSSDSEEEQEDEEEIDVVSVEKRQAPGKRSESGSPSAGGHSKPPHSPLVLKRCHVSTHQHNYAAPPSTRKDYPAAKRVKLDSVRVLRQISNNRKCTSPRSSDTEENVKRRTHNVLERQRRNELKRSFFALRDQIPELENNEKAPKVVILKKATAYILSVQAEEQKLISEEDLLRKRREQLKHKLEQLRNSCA
Method in brief: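 Transiently transfected HepG2 cells bearing cis-promoter reporter units for endogenous transcription factors; 24 h exposure. Reporter mRNA measured by RT-PCR, 6-FAM primer extension, HpaI cut and capillary electrophoresis; bidirectional fit relative to DMSO.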

[10] = ATG_NF_kB_CIS: Attagene CIS-FACTORIAL HepG2 Assay for human Nuclear Factor Kappa B (NF-kB) (AID 2282991); settings: HepG2 Attagene cis-factorial NF-kB reporter mRNA; actives raise or lower the signal
Method in brief: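 HepG2 cells transfected with cis-promoter-driven reporter units, so endogenous transcription factor activity is measured. Reporter mRNA quantified 24 h after dosing by RT-PCR and capillary electrophoresis, with bidirectional fitting against DMSO.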

[11] = ATG_NRF2_ARE_CIS: Attagene CIS-FACTORIAL HepG2 Assay for human Nuclear Factor Erythroid 2 Related Factor 2 (NFR2) response to Antioxidant Response Elements (ARE) (AID 2282992); settings: HepG2 Attagene ARE/NRF2 reporter, transcription factor activity; actives raise or lower the signal
Method in brief: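 Endogenous transcription factor activity read out as reporter transcript levels (RT-PCR plus capillary electrophoresis, fluorescence) in transiently transfected HepG2 cells. Measured at 24 h after dosing; gain or loss of signal fitted versus DMSO.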

[12] = ATG_Oct_MLP_CIS: Attagene CIS-FACTORIAL HepG2 Assay for human Octamer-Binding Transcription Factor (Oct) (AID 2282993); settings: HepG2 Attagene cis-factorial Oct reporter, mRNA; actives raise or lower the signal
Method in brief: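 Transfected HepG2 cells, 24 h treatment. Reporter mRNA quantified by RT-PCR–capillary electrophoresis; bidirectional fitting against DMSO.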

[13] = target: Cellular tumor antigen p53 (Homo sapiens) (UniProt P04637); experiment: ATG_p53_CIS: Attagene CIS-FACTORIAL HepG2 Assay for human p53 Transcription Factor (AID 2282994); settings: HepG2 p53 cis-element reporter, Attagene mRNA; actives raise or lower the signal
Cellular tumor antigen p53 (Homo sapiens), sequence (P04637 whole entry, looked up): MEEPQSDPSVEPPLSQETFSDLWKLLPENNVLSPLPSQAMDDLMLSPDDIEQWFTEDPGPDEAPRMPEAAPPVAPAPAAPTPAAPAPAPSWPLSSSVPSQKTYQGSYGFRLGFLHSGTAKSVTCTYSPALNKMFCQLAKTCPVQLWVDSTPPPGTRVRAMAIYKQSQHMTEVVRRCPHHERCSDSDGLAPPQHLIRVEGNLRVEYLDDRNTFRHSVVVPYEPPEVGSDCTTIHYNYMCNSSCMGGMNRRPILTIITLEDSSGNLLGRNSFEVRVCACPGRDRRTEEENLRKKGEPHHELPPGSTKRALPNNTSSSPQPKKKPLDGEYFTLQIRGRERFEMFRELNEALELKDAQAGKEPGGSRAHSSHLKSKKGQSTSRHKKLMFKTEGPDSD
Method in brief: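 Endogenous p53 activity read in transiently transfected HepG2 from a cis-element-driven reporter transcript after 24 h exposure. RNA reverse-transcribed, PCR-amplified, fluorescently labelled and sized by capillary electrophoresis; gain or loss fitted against DMSO baseline.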

[14] = target: Oxysterols receptor LXR-beta (Homo sapiens) (UniProt P55055); experiment: ATG_LXRb_TRANS: Attagene TRANS-FACTORIAL HepG2 Assay for human Liver X Receptor beta (LXRb) (AID 2282981; active = hit-call score of the fitted dose curve at least 0.9, where 1 is the maximum); settings: HepG2 Attagene TRANS GAL4-LXRb reporter, mRNA
Oxysterols receptor LXR-beta (Homo sapiens), sequence (P55055 whole entry, looked up, the tested form may be a part): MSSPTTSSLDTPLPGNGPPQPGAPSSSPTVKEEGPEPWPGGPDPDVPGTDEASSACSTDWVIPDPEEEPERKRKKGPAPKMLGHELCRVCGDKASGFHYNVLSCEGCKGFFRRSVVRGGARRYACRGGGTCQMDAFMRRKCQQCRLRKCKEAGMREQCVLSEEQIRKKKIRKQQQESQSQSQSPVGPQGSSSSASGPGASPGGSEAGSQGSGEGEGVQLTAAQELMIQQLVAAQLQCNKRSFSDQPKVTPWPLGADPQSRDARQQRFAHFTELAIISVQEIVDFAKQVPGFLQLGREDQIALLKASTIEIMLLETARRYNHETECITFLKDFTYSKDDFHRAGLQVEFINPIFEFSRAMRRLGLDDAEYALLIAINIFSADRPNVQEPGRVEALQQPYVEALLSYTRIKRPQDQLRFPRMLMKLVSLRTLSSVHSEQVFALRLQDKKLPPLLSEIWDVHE
Method in brief: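 Multiplexed reporter assay, HepG2, 24 h dosing. Fluorescence of labelled RT-PCR products after capillary electrophoresis gives transcript level; positive fitting direction relative to DMSO.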

[15] = target: Nuclear receptor subfamily 4 group A member 2 (Homo sapiens) (UniProt P43354); experiment: ATG_NURR1_TRANS: Attagene TRANS-FACTORIAL HepG2 Assay for human Nuclear Receptor Related Protein 1 (NURR1) (AID 2282985; active = hit-call score of the fitted dose curve at least 0.9, where 1 is the maximum); settings: HepG2 Attagene TRANS reporter, mRNA readout
Nuclear receptor subfamily 4 group A member 2 (Homo sapiens), sequence (P43354 whole entry, looked up): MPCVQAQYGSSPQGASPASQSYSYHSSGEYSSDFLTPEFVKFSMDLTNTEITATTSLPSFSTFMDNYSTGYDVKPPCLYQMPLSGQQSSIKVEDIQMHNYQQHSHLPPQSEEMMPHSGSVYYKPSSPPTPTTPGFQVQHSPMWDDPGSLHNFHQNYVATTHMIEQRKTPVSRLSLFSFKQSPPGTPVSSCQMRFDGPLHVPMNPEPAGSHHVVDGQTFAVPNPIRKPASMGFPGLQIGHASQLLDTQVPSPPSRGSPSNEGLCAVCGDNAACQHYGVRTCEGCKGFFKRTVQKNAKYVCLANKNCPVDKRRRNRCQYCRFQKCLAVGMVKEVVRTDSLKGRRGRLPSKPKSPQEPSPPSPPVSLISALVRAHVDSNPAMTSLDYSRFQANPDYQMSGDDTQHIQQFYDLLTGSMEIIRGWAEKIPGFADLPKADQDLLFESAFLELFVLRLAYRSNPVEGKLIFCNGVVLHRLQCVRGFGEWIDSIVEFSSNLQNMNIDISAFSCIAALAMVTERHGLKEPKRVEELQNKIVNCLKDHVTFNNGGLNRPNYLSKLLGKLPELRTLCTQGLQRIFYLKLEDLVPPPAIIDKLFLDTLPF
Method in brief: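 Endpoint: reporter mRNA increase relative to DMSO. HepG2 cells transfected with reporter units, treated 24 h; RNA processed by RT-PCR, labelling, HpaI digestion and capillary electrophoresis.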

[16] = BSK_3C_TissueFactor: BioMAP Diversity Plus: 3C Assay for Tissue Factor Biomarker Activity (AID 2282997); settings: BioMAP 3C HUVEC, tissue factor biomarker readout; actives raise or lower the signal
Method in brief: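 Readout: Tissue Factor ELISA. Cells: human primary umbilical vein endothelium. Time: 24 h after dosing. Analysis: bidirectional fit, DMSO baseline.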

[17] = BSK_3C_VCAM1: BioMAP Diversity Plus: 3C Assay for Vascular cell adhesion molecule 1 (VCAM1) Biomarker Activity (AID 2282999); settings: BioMAP 3C HUVEC, VCAM1 ELISA, cytokine-stimulated; actives raise or lower the signal
Method in brief: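 HUVEC primary cells, 24 h compound exposure; VCAM-1 by ELISA; gain/loss of signal fitted bidirectionally vs DMSO baseline.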

[18] = BSK_3C_uPAR: BioMAP Diversity Plus: 3C Assay for Urokinase-type plasminogen activator receptor (uPAR) Biomarker Activity (AID 2282998); settings: BioMAP 3C HUVEC, uPAR biomarker ELISA; actives raise or lower the signal
Method in brief: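 Readout: ELISA for surface uPAR. System: human umbilical vein endothelial primary cells, 24 h after chemical exposure. Analysis: bidirectional fit, DMSO baseline.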

Measured: AC50

CCc1ccc(C)nc1
not listed: [14] | [15] | [16] | [17] | [18]
inactive: all other assays above

N#CCCOCCC#N
not listed: [2] | [15] | [16] | [17] | [18]
inactive: all other assays above

CC(C)Nc1ccc(NC(C)C)c2c1C(=O)c1ccccc1C2=O
inactive: [4] | [15] | [6] | [7] | [8] | [9] | [10] | [12] | [13]
active: [11] 2.85 µM

NC(=O)C(F)(F)C(F)(F)C(F)(F)C(F)F
not listed: [2] | [3] | [14] | [15] | [18]
inactive: all other assays above

OCC(O)CC(F)(F)C(F)(F)C(F)(F)C(F)(F)F (stereo unspecified)
not listed: [2] | [3] | [5] | [14] | [15]
inactive: all other assays above

CC(C)OC(=O)COc1ccc(Cl)cc1Cl
not listed: [1] | [2] | [4] | [14] | [16] | [17] | [18]
inactive: all other assays above

COC(F)(C(F)F)C(F)(F)F (stereo unspecified)
not listed: [1] | [2] | [3] | [5] | [14] | [18]
inactive: all other assays above

COCCC(=O)OC
inactive: [3] | [5] | [6] | [7] | [8] | [9] | [10] | [11] | [12] | [13]

FC(F)(F)C(F)(F)C(F)(F)C(F)(F)C(F)(F)C(F)(F)CC[Si](Cl)(Cl)Cl
not listed: [2] | [3] | [5]
inactive: all other assays above

O=C=NCc1cccc(CN=C=O)c1
not listed: [1] | [5]
inactive: all other assays above
